Experiment [1] can be described thus: P. berghei load reduction in hepatocytes – cell-based, HepG2, luciferase luminescence, HepG2 viability, primary screen (AID 624349; in the data active = parasite load remaining mostly below about 12%, no sharp cut-off; inactive = mostly above about 10%;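 also: 100% = mean of DMSO negative control wells on the same plate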). As to conditions: P. berghei liver stage in HepG2, luciferase luminescence, concentration not given here; parasite load remaining: stronger effect = lower value; viability: measured here: HepG2 viability without parasites.
Experiment [2] is described as follows: signal quenchers or enhancers, Cy5 substrate/SSB – biochemical, NIH Clinical Collection, E. coli SSB, artefact control for HCV NS3 helicase inhibitor project (AID 743268; call rule not given here). The note with it: Cy5-oligo bound E. coli SSB, fluorescence interference.
Experiment [3] relates to Hepatitis C virus NS3 helicase. Briefly: blockers of NS3h binding to DNA – biochemical, fluorescence polarization, NIH Clinical Collection, primary screen (AID 743270; call rule not given here). The note with it: NS3 helicase binding to Cy5-dT15 DNA, stronger effect = higher value, concentration not given here.
Experiment [4] concerns the target Single-stranded DNA-binding protein (Escherichia coli (strain K12)) (UniProt P0AGE0). Kind of experiment: SSB-ssDNA binding inhibitors – biochemical, fluorescence polarization, NIH Clinical Collection, counter-screen for HCV NS3 helicase inhibitor project (AID 743271; in the data active = inhibition above about 28%). As to conditions: E. coli SSB-DNA binding, stronger effect = higher value, concentration not given here.
A short description of experiment [5]: compounds distorting NS3 helicase fluorescence signal – biochemical, NIH Clinical Collection, artefact control for HCV NS3 helicase inhibitor project (AID 743272; call rule not given here;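 also: HCV NS3 helicase with a Cy5 labelled single stranded DNA probe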). As to conditions: fluorescence interference counterscreen, HCV NS3 helicase assay; stronger effect = lower value.
Experiment [6] is described as follows: modulation of C. elegans fzo-1 (AID 1259413; call rule not given here;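 also: fzo-1 mutant C. elegans worms in liquid wells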). The note with it: C. elegans fzo-1 modulator screen, mean read-out; stronger effect = higher value.
Experiment [7] is described as follows: EMT-state selective cytotoxicity in co-culture – imaging, PC-3E GFP, TEM4-18 mCherry, primary screen (AID 1345086;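 active = compounds killing one labelled cell type while sparing the other, by normalised counts and ratio limits, not self-fluorescent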;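 as to all read-outs here: cells exposed to compound for 72 h before imaging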;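 as to red/green cell ratio (normalised): normalised mesenchymal count divided by normalised epithelial count so high means epithelial killing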). As to conditions: PC-3E GFP / TEM4-18 mCherry co-culture, imaging cell counts, at 1 µM; for red/green cell ratio (normalised): actives lie on both sides, counts scaled to control wells, 1 = unselective.
Experiment [8] in a line: MELAS cybrid and Rieske KO viability enhancers – cell-based, MELAS cybrids, Rieske KO mouse fibroblasts, CellTiter-Glo, primary screen (AID 1508586;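 active = mean z-score across replicates of 1.96 or higher in either the MELAS or the Rieske mutant cell line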;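 also: z relative to plate mean and SD of compound and empty wells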). As to conditions: low glucose.
A further experiment has as its system F380Y. Briefly: BK channel mutant inhibitors and activators – cell-based, U2OS BacMam, thallium flux, beta subunits, selectivity assay, profiling panel (AID 1259406).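 Also: initial slope of Thallos dye fluorescence rise after thallium is added; log ratio against the mean of 0.3% DMSO vehicle wells on the same plate.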 As to conditions: U2OS BacMam BK variants, at 30 µM.
For a further experiment, the system named is F380Y/beta1. The description is as above. The note with it: U2OS BacMam BK variants, at 30 µM.
The test system of the next experiment is F380Y/beta2Delta. The description is as above. The note with it: U2OS BacMam BK variants, at 30 µM.
Another experiment relates to F380Y/beta4. The description is as above. The note with it: U2OS BacMam BK variants, at 30 µM.
The target of experiment [9] is Calcium-activated potassium channel subunit alpha-1 (Homo sapiens) + Leucine-rich repeat-containing protein 26 (Homo sapiens) (UniProt Q12791+Q2I0M4). The description is as above. As to conditions: U2OS BacMam BK variants, F380Y/Slo1WT/gamma1, at 30 µM.
Another experiment relates to R275C. The description is as above. As to conditions: U2OS BacMam BK variants, at 30 µM.
A further experiment concerns R275C/beta1. Described as above. The note with it: U2OS BacMam BK variants, at 30 µM.
The subject of the next experiment is R275C/beta2Delta. The experiment is described as above. The note with it: U2OS BacMam BK variants, at 30 µM.
The subject of the next experiment is R275C/beta4. The description is as above. The note with it: U2OS BacMam BK variants, at 30 µM.
The test system of another experiment is R275C/Slo1WT/beta2. The description is as above. The note with it: U2OS BacMam BK variants, at 30 µM.
Experiment [10] can be described thus: viability loss with induced miR-34 in A549 – imaging, A549 dox-inducible miR-34, nuclei and caspase counts, primary screen (AID 1347080;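 active = compounds whose cell count with miR-34 switched on is under 0.7 times the count with it off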). As to conditions: A549 miR-34 inducible, Hoechst nuclei count, 48 h.
The mark [11] stands for this setting: measured here: epithelial PC-3E GFP cell survival.
[12] abbreviates: measured here: mesenchymal TEM4-18 mCherry cell survival.
[13] abbreviates: MELAS cybrid survival, CellTiter-Glo 48 h, stronger effect = higher value.
The mark [14] stands for this setting: Rieske KO mouse fibroblast survival, CellTiter-Glo 72 h.
[15] abbreviates: stronger effect = lower value, cell number ratio, induced over uninduced.
Setting [16] is: measured here: relative caspase fold change +Dox/-Dox.
Setting [17] is: measured here: total cells with miR-34 induction, stronger effect = lower value.
Setting [18] is: measured here: total cells without miR-34 induction.

Molecules are shown by their SMILES. Values joined by “and” are separate entries in the source; they are usually repeats but may differ in a detail not shown here. Equal values may be shown once. Active and inactive are the calls of the source.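 The calls were made as follows, unless noted: active = thallium flux through the channel raised or lowered by more than 3 SD from vehicle-only wells, actives on both sides; inactive = the rest.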 Non-standard residues stand in square brackets, D forms with d. Residues, ends and D or L forms follow the SMILES beside them. pGlu = O=C1CC[C@@H](C(=O)O)N1; Thz = O=C(O)[C@@H]1CSCN1

Chain of Calcium-activated potassium channel subunit alpha-1 (Homo sapiens) + Leucine-rich repeat-containing protein 26 (Homo sapiens) (Q2I0M4 whole entry, looked up, one chain of several): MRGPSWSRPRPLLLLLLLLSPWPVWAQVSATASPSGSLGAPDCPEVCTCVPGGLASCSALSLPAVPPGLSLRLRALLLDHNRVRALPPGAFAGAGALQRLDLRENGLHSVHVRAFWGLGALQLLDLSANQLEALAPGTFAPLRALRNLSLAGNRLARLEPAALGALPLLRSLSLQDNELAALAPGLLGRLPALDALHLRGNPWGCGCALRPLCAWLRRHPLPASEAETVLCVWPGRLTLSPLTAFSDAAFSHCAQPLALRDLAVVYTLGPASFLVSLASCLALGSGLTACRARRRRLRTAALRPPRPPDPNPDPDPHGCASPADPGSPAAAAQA

For `O=C1CC[C@@H](C(=O)N2CSC[C@H]2C(=O)O)N1` ([pGlu]-[Thz]-OH), the parasite load remaining in [1] was 123% (inactive). For the same compound, the viability in [1] worked out at 115%. The fluorescence ratio in experiment [2] is 1 (inactive); in [5], 0.96 (inactive). Besides, the inhibition is 5.94% (inactive) in experiment [3] and 3.75% (inactive) in experiment [4]. For the same compound, the mean signal in experiment [6] was 225 (inactive). For the same compound, the red/green cell ratio (normalised) in [7] is 0.96 (inactive). Also, the normalised cell number in experiment [7] (setting [11]) stood at 0.97; in experiment [7] (setting [12]), 0.93. The values for the z-score in experiment [8] (setting [13]) and in experiment [8] (setting [14]) were 0.585 (inactive) and -0.48, respectively. The log fold change Tl+ flux in the experiment with F380Y was -0.0365 (inactive); in the experiment with F380Y/beta1, 0.0192 (inactive); with F380Y/beta2Delta, 0.00122 (inactive); in the experiment on F380Y/beta4, 0.0189 (inactive); in experiment [9], -0.0423 (inactive); with R275C it was -0.0391 (inactive). Besides, the log fold change Tl+ flux with R275C/beta1 was -0.0174 (inactive); with R275C/beta2Delta, -0.0226 (inactive); in the experiment with R275C/beta4, -0.00158 (inactive); with R275C/Slo1WT/beta2, -0.0454 (inactive).
In the case of `CC(=O)c1sc(SCc2ccc(Cl)cc2)c2c1CC(C)(C)CC2=O`, the log fold change Tl+ flux in the experiment with F380Y is -0.0184 (inactive); in the experiment with F380Y/beta1, 0.0319 (inactive); with F380Y/beta2Delta, 0.0184 (inactive); with F380Y/beta4, -0.123 (active); in experiment [9] it was -0.0796 (inactive); in the experiment with R275C, 0.014 (inactive). Besides, the log fold change Tl+ flux was -0.034 (inactive) in the experiment on R275C/beta1, -0.0422 (inactive) in the experiment with R275C/beta2Delta, 0.00684 (inactive) with R275C/beta4 and 0.00246 (inactive) with R275C/Slo1WT/beta2.
As for `COc1ccc(C[C@H](C)NC[C@@H](O)c2ccc(O)c(NC=O)c2)cc1`, in experiment [1], the parasite load remaining was 66.9% (inactive). In addition, the viability in [1] amounted to 77.1%. In addition, the fluorescence ratio is 1.02 (inactive) in experiment [2] and 0.98 (inactive) in experiment [5]. Also, the figures for the inhibition in experiment [3] and in experiment [4] were -9.9% (inactive) and -0.1% (inactive), respectively. For the same compound, the mean signal in experiment [6] was 235 (inactive). For the same compound, the fold change in experiment [10] (setting [15]) is 0.975 (inactive); in experiment [10] (setting [16]), 0.716. Also, the cell count amounted to 8230 in experiment [10] (setting [17]) and 8440 in experiment [10] (setting [18]). Besides, the z-score was -0.844 (inactive) in experiment [8] (setting [13]) and -0.643 in [8] (setting [14]). For the same compound, the log fold change Tl+ flux was -0.0497 (inactive) in the experiment with F380Y; -4.2e-05 (inactive) with F380Y/beta1; 0.0145 (inactive) with F380Y/beta2Delta; -0.0214 (inactive) in the experiment on F380Y/beta4; 0.0199 (inactive) in [9]; 0.00389 (inactive) in the experiment on R275C. Moreover, the log fold change Tl+ flux with R275C/beta1 is 0.0191 (inactive); with R275C/beta2Delta it was -0.0506 (inactive); with R275C/beta4, 0.0483 (inactive); in the experiment with R275C/Slo1WT/beta2 it was 0.0259 (inactive).
Take `CC[C@H]1OC(=O)[C@H](C)[C@@H](O[C@H]2C[C@@](C)(OC)[C@@H](O)[C@H](C)O2)[C@H](C)[C@@H](O[C@@H]2O[C@H](C)C[C@H](N(C)C)[C@H]2O)[C@](C)(O)C[C@@H](C)CN(C)[C@H](C)[C@@H](O)[C@]1(C)O`: the parasite load remaining in experiment [1] is 58.8% (inactive) and 152% (inactive) and 299% (inactive). Further, the viability in [1] is 118% and 82.2% and 91.4%. Moreover, the fluorescence ratio is 1.05 (inactive) in experiment [2] and 1.02 (inactive) in experiment [5]. In addition, the inhibition in experiment [3] was 1.36% (inactive); in experiment [4], -1.24% (inactive). For the same compound, in [6], the mean signal is 266 (inactive). The red/green cell ratio (normalised) in experiment [7] is 1.25 (inactive). The figures for the normalised cell number in experiment [7] (setting [11]) and in experiment [7] (setting [12]) were 1.02 and 1.27, respectively. Also, the fold change in experiment [10] (setting [15]) was 0.953 (inactive) and 0.891 (inactive); in [10] (setting [16]), 2.3 and 7.33. The cell count in [10] (setting [17]) is 9960 and 9940; in [10] (setting [18]), 10500 and 11200. The log fold change Tl+ flux in the experiment with F380Y is 0.0649 (inactive); with F380Y/beta1, 0.00314 (inactive); in the experiment on F380Y/beta2Delta it was 0.0029 (inactive); in the experiment with F380Y/beta4, -0.0644 (inactive); in experiment [9], -0.014 (inactive); in the experiment with R275C, 0.011 (inactive). Besides, the log fold change Tl+ flux in the experiment on R275C/beta1 is 0.0228 (inactive); in the experiment on R275C/beta2Delta, -0.0452 (inactive); in the experiment on R275C/beta4, -0.073 (inactive); with R275C/Slo1WT/beta2, 0.026 (inactive).

The values above are taken from PubChem BioAssay.
